Results on 28 compounds are retold here after PubChem BioAssay (EPA / NIEHS).

Assay [1] deals with Cytochrome P450 2C19 (Homo sapiens) (UniProt P33261). Put plainly: NVS_ADME_hCYP2C19: NovaScreen (NVS) CYP450-related Enzyme Activity (ADME) Assay for human CYP2C19 (AID 2283113).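 For AC50: potency for inhibition seen as loss of fluorescent signal.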 In a few lines:
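Biochemical CYP2C19 inhibition screen: insect-cell recombinant protein plus fluorescent substrate, 1 h, fluorescence intensity. Acetonitrile defined baseline activity. Single 10 uM concentration in duplicate, with concentration-response follow-up for actives.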

For assay [2], the target named is rat CYP2A1, Cyp2a1 (gene 24894) (UniProt P11711). Put plainly: NVS_ADME_rCYP2A1: NovaScreen (NVS) CYP450-related Enzyme Activity (ADME) Assay for rat CYP2A1 (AID 2283114; active = hit-call score of the fitted dose curve at least 0.9, where 1 is the maximum; inactive = score below 0.9). An outline of the steps:
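Recombinant rat CYP2A1, cell-free, fluorogenic substrate turnover read by fluorescence intensity 0.75 h after dosing. Primary screen at 10 uM in duplicate; actives rerun as concentration-response up to 20 uM; loss of signal versus acetonitrile control.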

In assay [3] the target is rat CYP2C11, Cyp2c11 (gene 29277) (UniProt P08683). Put plainly: NVS_ADME_rCYP2C11: NovaScreen (NVS) CYP450-related Enzyme Activity (ADME) Assay for rat CYP2C11 (AID 2283118). In a few lines:
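Cell-free recombinant rat enzyme with fluorescent substrate; readout 0.33 h after dosing, loss of signal versus acetonitrile control. Initial duplicate single-point at 10 uM; actives rerun in concentration series.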

The subject of the next assay is rat CYP2C6, gene 293989. Put plainly: NVS_ADME_rCYP2C6: NovaScreen (NVS) CYP450-related Enzyme Activity (ADME) Assay for rat CYP2C6 (AID 2283120). In a few lines: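 Cell-free recombinant rat CYP2C6 with fluorogenic substrate, read by fluorescence 1 h after dosing; acetonitrile as negative control. Primary screen at 10 uM in duplicate, actives then in concentration-response up to 20 uM.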

Assay [4] deals with human CYP2C9, CYP2C9 (gene 1559) (UniProt P11712). The experiment in a line: NVS_ADME_hCYP2C9: NovaScreen (NVS) CYP450-related Enzyme Activity (ADME) Assay for human CYP2C9 (AID 2283108). An outline of the steps: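 Fluorescence readout of CYP2C9 activity (SF9-expressed human enzyme) at 0.75 h. The primary screen used 10 uM in duplicate, with concentration-response follow-up for actives; acetonitrile was the negative control.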

In assay [5] the target is rat CYP2D2, Cyp2d26 (gene 25053) (UniProt P10634). The experiment in a line: NVS_ADME_rCYP2D2: NovaScreen (NVS) CYP450-related Enzyme Activity (ADME) Assay for rat CYP2D2 (AID 2283124). In a few lines:
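Recombinant rat CYP2D2 in a cell-free fluorogenic activity assay, fluorescence read 0.75 h after dosing. Primary screen in duplicate at 10 uM; actives re-run singly in concentration-response to 20 uM, relative to acetonitrile.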

The subject of a further assay is rat CYP3A1, gene 25642. The experiment in a line: NVS_ADME_rCYP3A1: NovaScreen (NVS) CYP450-related Enzyme Activity (ADME) Assay for rat CYP3A1 (AID 2283126). An outline of the steps:
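Cell-free recombinant CYP assay with fluorescent substrate, read 0.5 h after dosing. Screened at 10 uM in duplicate, hits at up to 20 uM in concentration-response; loss of signal versus acetonitrile baseline.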

For assay [6], the target named is rat CYP3A2, Cyp3a2 (gene 266682) (UniProt P05183). The experiment in a line: NVS_ADME_rCYP3A2: NovaScreen (NVS) CYP450-related Enzyme Activity (ADME) Assay for rat CYP3A2 (AID 2283128). As to the method: NVS_ADME_rCYP3A2 is a biochemical, single-readout assay that uses extracted gene-proteins in a cell-free assay. Measurements were taken 0.5 hour after chemical dosing in a 96-well plate.NVS_ADME_rCYP3A2 is one of one assay component(s) measured or calculated from the NVS_ADME_rCYP3A2 assay. It is designed to make measurements of enzyme activity, a form of enzyme reporter, as detected with fluorescence intensity signals by Fluorescence technology.Data from the assay component NVS_ADME_rCYP3A2 was analyzed into 1 assay endpoint. This assay endpoint, NVS_ADME_rCYP3A2, was analyzed in the positive analysis fitting direction relative to Acetonitrile as the negative control and baseline of activity. Using a type of enzyme reporter, loss-of-signal activity can be used to understand changes in the enzymatic activity as they relate to the gene Cyp3a2. Furthermore, this assay endpoint can be referred to as a primary readout, because this assay has produced multiple assay endpoints where this one serves a enzymatic activity function. To generalize the intended target to other relatable targets, this assay endpoint is annotated to the cyp intended target family, where the subfamily is xenobiotic metabolism.
Binding assays used specific radioligands (tritiated, iodinated) with non-radioactive competitive displacement ligands in agonist or antagonist protocols (as indicated) and various reference compounds and inhibitors to titrate specific binding to receptors and transporters. Most enzyme assays (CYPs, kinases, phosphatases, proteases, HDACs) used recombinant protein and specific substrates (fluorescence mostly, some colorimetric and radioactive) and inhibitors, followed by a biochemical separation of substrate and product. All assays for the biochemical HTS were initially run in duplicate at a single concentration (10 uM for CYP450 assays and 25 uM for all others). Assay-chemical combinations meeting a pre-defined threshold (e.g., 30% inhibition and other criteria defined below) were then run in singleton concentration-response format with maximum concentration of 20 uM for CYPs and 50 uM for all others. Each assay was run with positive and negative controls, and concurrent controls on every plate. The follow-up (secondary) screen tested active chemical-pairs in concentration series, as well as a few additional assays not tested in the primary screen, some selected negative inactives, and several cases re-run in the concentration series for confirmatory purposes.

The target of assay [7] is rat CYP2C13, Cyp2c13 (gene 171521) (UniProt P20814). Put plainly: NVS_ADME_rCYP2C13: NovaScreen (NVS) CYP450-related Enzyme Activity (ADME) Assay for rat CYP2C13 (AID 2283121). In a few lines:
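Recombinant rat CYP2C13 with fluorogenic substrate, 0.75 h cell-free incubation; primary screen in duplicate at 10 uM, actives followed in concentration series. Fluorescence loss relative to acetonitrile control indicates inhibition.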

For assay [8], the target named is Cytochrome P450 3A4 (Homo sapiens) (UniProt P08684). The experiment in a line: NVS_ADME_hCYP3A4: NovaScreen (NVS) CYP450-related Enzyme Activity (ADME) Assay for human CYP3A4 (AID 2283110). An outline of the steps: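 Compounds were first screened in duplicate at 10 uM against recombinant CYP3A4 produced in insect cells, then actives were run in concentration series. Enzyme activity was measured by fluorescence after 0.33 hour, with acetonitrile as baseline.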

The structures appear in SMILES notation. Several values for one entry are separate records, joined by “and”; a condition that tells them apart may be missing. Identical values can stand only once. Results filed as inconclusive are left out. Where a structure was tested more than once in an assay, its records may differ in their call. Activity calls are given as the source filed them. Rule for the calls, unless noted: active = hit-call score of the fitted dose curve at least 0.9, where 1 is the maximum; inconclusive = response in the unintended direction; inactive = score below 0.9.

rat CYP2C11, Cyp2c11 (gene 29277), sequence (P08683 whole entry, looked up): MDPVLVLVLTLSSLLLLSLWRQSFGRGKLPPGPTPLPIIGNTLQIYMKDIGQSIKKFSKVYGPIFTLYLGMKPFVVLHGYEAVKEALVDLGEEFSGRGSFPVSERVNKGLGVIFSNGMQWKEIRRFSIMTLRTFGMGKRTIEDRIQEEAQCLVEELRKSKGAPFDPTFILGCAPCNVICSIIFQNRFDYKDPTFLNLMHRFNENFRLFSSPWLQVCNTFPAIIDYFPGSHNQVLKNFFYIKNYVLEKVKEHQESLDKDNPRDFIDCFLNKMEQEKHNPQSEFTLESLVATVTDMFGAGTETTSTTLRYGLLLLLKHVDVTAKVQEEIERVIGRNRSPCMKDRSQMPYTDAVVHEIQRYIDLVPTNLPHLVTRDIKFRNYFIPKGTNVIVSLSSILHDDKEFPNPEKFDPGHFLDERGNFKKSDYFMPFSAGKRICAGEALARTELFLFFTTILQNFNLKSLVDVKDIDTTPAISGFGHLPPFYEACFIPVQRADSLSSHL
rat CYP2D2, Cyp2d26 (gene 25053), sequence (P10634 whole entry, looked up): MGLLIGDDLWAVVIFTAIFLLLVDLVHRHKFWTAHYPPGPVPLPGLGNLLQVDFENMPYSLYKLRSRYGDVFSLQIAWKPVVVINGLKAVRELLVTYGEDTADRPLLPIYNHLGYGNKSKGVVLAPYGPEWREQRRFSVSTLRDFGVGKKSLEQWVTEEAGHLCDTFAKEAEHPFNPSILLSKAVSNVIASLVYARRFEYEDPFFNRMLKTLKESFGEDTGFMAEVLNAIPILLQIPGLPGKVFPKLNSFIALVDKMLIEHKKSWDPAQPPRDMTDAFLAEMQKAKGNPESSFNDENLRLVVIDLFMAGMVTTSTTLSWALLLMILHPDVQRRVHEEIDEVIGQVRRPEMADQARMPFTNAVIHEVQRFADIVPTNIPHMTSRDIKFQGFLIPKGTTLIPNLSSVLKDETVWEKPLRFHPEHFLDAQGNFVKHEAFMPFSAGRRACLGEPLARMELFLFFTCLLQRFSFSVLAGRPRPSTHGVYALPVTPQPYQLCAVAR
Cytochrome P450 3A4 (Homo sapiens), sequence (P08684 whole entry, looked up): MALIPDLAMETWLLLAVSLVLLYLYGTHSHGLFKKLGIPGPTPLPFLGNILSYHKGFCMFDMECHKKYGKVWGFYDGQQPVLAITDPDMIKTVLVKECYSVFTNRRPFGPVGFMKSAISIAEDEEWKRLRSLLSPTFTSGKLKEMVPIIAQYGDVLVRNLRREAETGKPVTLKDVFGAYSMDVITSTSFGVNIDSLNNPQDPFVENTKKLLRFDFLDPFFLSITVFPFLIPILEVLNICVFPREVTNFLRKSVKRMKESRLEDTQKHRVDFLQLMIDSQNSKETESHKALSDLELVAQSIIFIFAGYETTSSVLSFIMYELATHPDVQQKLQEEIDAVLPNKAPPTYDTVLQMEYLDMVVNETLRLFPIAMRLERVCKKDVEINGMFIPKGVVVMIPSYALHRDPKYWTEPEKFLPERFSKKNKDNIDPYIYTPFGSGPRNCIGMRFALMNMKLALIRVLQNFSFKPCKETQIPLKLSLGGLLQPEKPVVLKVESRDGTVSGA
rat CYP2C13, Cyp2c13 (gene 171521), sequence (P20814 whole entry, looked up): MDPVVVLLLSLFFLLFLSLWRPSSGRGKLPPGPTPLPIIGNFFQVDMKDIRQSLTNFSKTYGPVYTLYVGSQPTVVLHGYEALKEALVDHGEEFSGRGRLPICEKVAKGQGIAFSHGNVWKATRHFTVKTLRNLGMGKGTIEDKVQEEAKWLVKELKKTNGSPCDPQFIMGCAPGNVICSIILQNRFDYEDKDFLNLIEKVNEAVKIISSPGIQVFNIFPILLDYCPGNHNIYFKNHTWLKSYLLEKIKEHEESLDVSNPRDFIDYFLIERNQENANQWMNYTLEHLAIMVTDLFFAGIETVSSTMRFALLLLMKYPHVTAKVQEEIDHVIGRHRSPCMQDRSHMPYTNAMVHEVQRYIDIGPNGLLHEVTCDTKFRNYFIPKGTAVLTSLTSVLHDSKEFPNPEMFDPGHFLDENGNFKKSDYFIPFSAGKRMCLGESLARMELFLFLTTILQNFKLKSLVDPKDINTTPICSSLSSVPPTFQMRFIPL
rat CYP2A1, Cyp2a1 (gene 24894), sequence (P11711 whole entry, looked up): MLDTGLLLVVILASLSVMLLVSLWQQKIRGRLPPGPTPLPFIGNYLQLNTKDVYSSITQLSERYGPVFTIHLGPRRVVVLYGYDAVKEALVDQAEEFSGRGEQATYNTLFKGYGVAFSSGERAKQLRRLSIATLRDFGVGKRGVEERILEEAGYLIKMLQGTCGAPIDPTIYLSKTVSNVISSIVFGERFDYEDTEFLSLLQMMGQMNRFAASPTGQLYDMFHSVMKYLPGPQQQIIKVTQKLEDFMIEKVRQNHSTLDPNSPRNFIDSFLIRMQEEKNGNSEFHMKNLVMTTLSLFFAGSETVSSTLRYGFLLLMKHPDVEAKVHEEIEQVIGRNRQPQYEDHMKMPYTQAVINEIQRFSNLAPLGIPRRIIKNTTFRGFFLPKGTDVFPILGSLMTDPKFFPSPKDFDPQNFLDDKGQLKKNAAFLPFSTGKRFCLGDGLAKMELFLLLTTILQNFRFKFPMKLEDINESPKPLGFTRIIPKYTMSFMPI
rat CYP3A2, Cyp3a2 (gene 266682), sequence (P05183 whole entry, looked up): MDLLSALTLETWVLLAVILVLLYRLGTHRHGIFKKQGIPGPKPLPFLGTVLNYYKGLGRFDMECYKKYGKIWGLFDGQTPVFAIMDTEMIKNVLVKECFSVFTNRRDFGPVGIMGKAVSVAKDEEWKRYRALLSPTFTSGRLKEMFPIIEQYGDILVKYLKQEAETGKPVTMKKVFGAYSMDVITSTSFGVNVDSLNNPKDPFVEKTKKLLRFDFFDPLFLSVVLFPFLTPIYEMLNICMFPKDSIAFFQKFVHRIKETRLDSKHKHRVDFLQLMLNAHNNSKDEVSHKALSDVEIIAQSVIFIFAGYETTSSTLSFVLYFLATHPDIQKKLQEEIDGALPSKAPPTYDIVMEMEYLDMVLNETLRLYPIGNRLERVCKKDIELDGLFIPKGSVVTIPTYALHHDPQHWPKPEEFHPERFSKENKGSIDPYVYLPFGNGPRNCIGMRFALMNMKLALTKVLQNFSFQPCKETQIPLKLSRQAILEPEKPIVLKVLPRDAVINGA
human CYP2C9, CYP2C9 (gene 1559), sequence (P11712 whole entry, looked up): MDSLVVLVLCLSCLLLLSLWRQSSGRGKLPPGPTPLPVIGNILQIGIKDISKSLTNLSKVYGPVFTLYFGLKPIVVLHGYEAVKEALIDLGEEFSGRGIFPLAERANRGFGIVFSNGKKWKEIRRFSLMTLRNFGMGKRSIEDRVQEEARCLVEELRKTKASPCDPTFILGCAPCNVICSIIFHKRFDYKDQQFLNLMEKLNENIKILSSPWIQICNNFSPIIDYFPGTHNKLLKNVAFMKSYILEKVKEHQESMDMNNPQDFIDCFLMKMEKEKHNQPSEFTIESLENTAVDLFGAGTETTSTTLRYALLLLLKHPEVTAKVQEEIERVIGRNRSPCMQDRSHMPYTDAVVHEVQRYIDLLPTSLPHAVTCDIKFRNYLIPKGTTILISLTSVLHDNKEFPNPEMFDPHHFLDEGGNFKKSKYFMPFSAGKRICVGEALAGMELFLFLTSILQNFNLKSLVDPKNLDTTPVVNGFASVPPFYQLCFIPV

By AC50 is commonly meant the concentration at which the activity in the assay is half-maximal. As for `C#CCOC(=O)[C@@H](C)Oc1ccc(Oc2ncc(Cl)cc2F)cc1`, the AC50 was 1.5 µM (active) in [1]; 1.1 µM (active) in [3]; 0.31 µM (active) with rat CYP2C6, gene 293989. Further, in [2], the outcome was inactive.

For `CCCCOCCOCCOCc1cc2c(cc1CCC)OCO2`, the half-maximal activity concentration (AC50) in assay [4] is 4.31 µM (active); in [1], 1.73 µM (active); in assay [3], 7.57 µM (active); in the assay on rat CYP2C6, gene 293989, 6.42 µM (active); in the assay on rat CYP3A1, gene 25642 it was 5.03 µM (active); in assay [6], 4.85 µM (active). The compound was called inactive in assay [2] and in [5].

For the compound `S=C([S-])NCCNC(=S)[S-].[Mn+2]`, the half-maximal activity concentration (AC50) is 10 µM (active) in [4]; 5.86 µM (active) in [1]; 10 µM (active) in assay [7]; 7.1 µM (active) with rat CYP3A1, gene 25642.

With `CN(C)C(=O)Nc1ccc(Cl)c(Cl)c1`, the half-maximal activity concentration (AC50) in [2] is 316 nM (active); with rat CYP3A1, gene 25642, 5.82 µM (active).

In the case of `COc1nc(C)nc(NC(=O)NS(=O)(=O)c2ccccc2OCCCl)n1`, in assay [1], the AC50 was 0.0177 µM (active).

As for `CCCCCOC(=O)COc1cc(N2C(=O)C3=C(CCCC3)C2=O)c(F)cc1Cl`, the outcome in assay [4] and in [2] was inactive. Moreover, the half-maximal activity concentration (AC50) in assay [1] was 4.42 µM (active).

Take `CSC(=O)c1cccc2nnsc12`: the half-maximal activity concentration (AC50) was 3.95 µM (active) in assay [1]; 4.28 µM (active) in the assay on rat CYP3A1, gene 25642; 1.79 µM (active) in assay [6].

`COC(=O)c1ccccc1C(=O)O`: the AC50 in [1] is 5.84 µM (active). Also, in [2], the compound was classed as inactive.

For the compound `CCCOC(=O)c1ccc(C(=O)OCCC)nc1`, the half-maximal activity concentration (AC50) in assay [1] is 6.74 µM (active).

Consider `CC(=O)S[C@@H]1CC2=CC(=O)CC[C@]2(C)[C@H]2CC[C@@]3(C)[C@@H](CC[C@@]34CCC(=O)O4)[C@H]12`, for which the AC50 in assay [1] was 6.12 µM (active).

As for `N#CSCSc1nc2ccccc2s1`, the half-maximal activity concentration (AC50) is 1.77 µM (active) and 5.62 µM (active) in assay [4]; 4.76 µM (active) in assay [1]; 9.17 µM (active) in assay [3]; 10.1 µM (active) in the assay on rat CYP3A1, gene 25642; 7.06 µM (active) in assay [6].

In the case of `CC(C)(c1ccc(O)cc1)c1ccc(O)cc1`, the concentration at half-maximal activity (AC50) in assay [4] is 5.49 µM (active) [middle of 4 runs]; in assay [2], 4.1 µM (active) [middle of 4 runs]; in assay [3], 1.16 µM (active) [middle of 4 runs]; in [7], 4.5 µM (active) [middle of 4 runs]; in the assay on rat CYP3A1, gene 25642 it was 9.88 µM (active); in [6] it was 8.05 µM (active).

For `CCCCOC(=O)C(C)Oc1ccc(Oc2ccc(C(F)(F)F)cn2)cc1` (stereo unspecified), the compound was classed as inactive in assay [1].

As to `C#C[C@]1(O)CC[C@H]2[C@@H]3CCC4=CC(=O)CC[C@@H]4[C@H]3CC[C@@]21CC`, the half-maximal activity concentration (AC50) in assay [1] is 1.24 µM (active).

For the compound `CCOC(=O)NCCOc1ccc(Oc2ccccc2)cc1`, the AC50 in assay [4] was 10 µM (active); in [1] it was 0.816 µM (active); in the assay with rat CYP3A1, gene 25642, 5.62 µM (active).

As for `CCCCC(CC)COC(=O)c1ccccc1C(=O)O` (stereo unspecified), the half-maximal activity concentration (AC50) in assay [4] was 5.35 µM (active); in [1], 7.13 µM (active).

Take `CCN(Cc1c(F)cccc1Cl)c1c([N+](=O)[O-])cc(C(F)(F)F)cc1[N+](=O)[O-]`: the AC50 in assay [1] is 10 µM (active); in the assay on rat CYP3A1, gene 25642, 6.19 µM (active); in [6] it was 4.04 µM (active).

With `CCOC(=O)[C@H](C)Oc1ccc(Oc2nc3ccc(Cl)cc3o2)cc1`, the call in assay [1] was inactive.

Take `CCCCC(CC)CN1C(=O)C2C3C=CC(C3)C2C1=O` (stereo unspecified): the half-maximal activity concentration (AC50) in assay [8] was 3 µM (active); in assay [1], 8.18 µM (active); in the assay with rat CYP3A1, gene 25642, 6.63 µM (active); in assay [6], 6.87 µM (active).

On to `CCCCOC(=O)[C@@H](C)Oc1ccc(Oc2ccc(C(F)(F)F)cn2)cc1`, for which the compound was classed as inactive in [1].

For the compound `Cc1nn(C)c(Oc2ccccc2)c1C=NOCc1ccc(C(=O)OC(C)(C)C)cc1`, the AC50 in assay [1] was 3.32 µM (active). Further, in assay [7], the call was inactive.

Consider `CCC(O)=C1C(=O)CC(C(=O)O)CC1=O` (stereo unspecified), for which, in assay [8], the result was inactive.

As to `C=CCOC(Cn1ccnc1)c1ccc(Cl)cc1Cl` (stereo unspecified), the AC50 was 0.379 µM (active) in [4]; 0.062 µM (active) in assay [1]; 187 nM (active) in [2]; 0.463 µM (active) in assay [3]; 0.452 µM (active) in the assay with rat CYP2C6, gene 293989; 0.125 µM (active) in assay [5]. Further, the concentration at half-maximal activity (AC50) in the assay with rat CYP3A1, gene 25642 was 0.729 µM (active); in assay [6], 0.874 µM (active).

On to `Oc1ccc(C(c2ccc(O)cc2)C(Cl)(Cl)Cl)cc1`, for which the half-maximal activity concentration (AC50) is 2.08 µM (active) in [4]; 7.75 µM (active) in [8]; 1.03 µM (active) in [1]; 1290 nM (active) in assay [2]; 0.188 µM (active) in [3]; 2.57 µM (active) in the assay on rat CYP2C6, gene 293989. Moreover, the AC50 was 0.883 µM (active) in assay [7]; 2.74 µM (active) in assay [5]; 2.7 µM (active) with rat CYP3A1, gene 25642; 2.7 µM (active) in [6].

As to `CC(=O)[C@H]1CC[C@H]2[C@@H]3CCC4=CC(=O)CC[C@]4(C)[C@H]3CC[C@]12C`, the half-maximal activity concentration (AC50) was 7.34 µM (active) in assay [4]; 5.46 µM (active) and 2.77 µM (active) in [8]; 2.46 µM (active) and 4.48 µM (active) and 6.21 µM (active) in [1]; 3.08 µM (active) and 6.76 µM (active) in assay [3]. Further, the compound was called inactive in assay [4].

As for `O=C(c1ccc(O)cc1O)c1ccc(O)cc1O`, the figures for the half-maximal activity concentration (AC50) in assay [8] and in [1] were 5.88 µM (active) and 6.3 µM (active), respectively.

For the compound `CC(C)CCCCCCc1ccc(O)cc1`, the concentration at half-maximal activity (AC50) in [1] was 2.75 µM (active).

Regarding `COC(=O)c1c(Cl)nn(C)c1S(=O)(=O)NC(=O)Nc1nc(OC)cc(OC)n1`, in assay [4], the AC50 was 2.89 µM (active).
